Measurements taken from PubChem BioAssay.
Some of the results follow. Active and inactive are the calls of the source.

Key:
[1] = target: Voltage-gated inwardly rectifying potassium channel KCNH2 (Homo sapiens) (UniProt Q12809); assay: hERG block by Kir2.1 inhibitor candidates – cell-based, thallium flux, counter-screen for Kir2.1 inhibitor project (AID 2236; call rule not given here;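 further: host cells are CHO cells stably expressing hERG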); settings: hERG-expressing cells, at 10 µM, stronger effect = higher value
[2] = target: Potassium channel subfamily K member 9 (Homo sapiens) (UniProt Q9NPC2); assay: human KCNK9 potassium channel blockers – cell-based, selectivity assay for Kir2.1 inhibitor project (AID 2329; call rule not given here); settings: KCNK9-expressing cells, ion flux inhibition; at 10 µM; stronger effect = higher value
[3] = target: Short transient receptor potential channel 4 (Mus musculus) (UniProt Q9QUQ5); assay: DAMGO-gated TRPC4 membrane potential modulation – cell-based, second specificity screen, HEK293 TRPC4/mu-opioid, selectivity assay for TRPC6 inhibitor project, confirmation (AID 2776;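 active means compounds whose fluorescence signal differed from control wells by over 3 SD, either direction, in both duplicate plates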); settings: HEK293 TRPC4/MOR, membrane potential dye fluorescence; at 10 µM; stronger effect = higher value; channel activated by saturating DAMGO dose
[4] = system: transient receptor potential cation channel C4 (TRPC4), mouse; assay: membrane potential change in TRPC4 cells – cell-based, HEK293 TRPC4/mu-opioid, membrane potential dye, selectivity assay for TRPC6 inhibitor project, confirmation (AID 2777;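 active means rise or fall in signal beyond 3 SD of buffer-only wells in both replicate plates, either sign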;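 further: integrated kinetic ratio of fluorescence range over baseline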); settings: membrane potential fluorescence, at 10 µM
[5] = parental HEK293 depolarization signal interference – cell-based, second counter screen, counter-screen for TRPC6 inhibitor project, confirmation (AID 2779;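 active means membrane potential signal moving either way by over 3 SD of the maximum-effect control, in both duplicate plates, meaning non-specific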); settings: parental HEK293 membrane potential dye fluorescence; at 10 µM; maximal acetylcholine challenge after compound addition
[6] = nonspecific voltage dye signal in HEK293 – cell-based, parental HEK293, counter-screen for TRPC6 inhibitor project, confirmation (AID 2780;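 active means membrane potential signal shifting up or down by more than 3 SD of buffer-only wells, on both duplicate plates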;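 further: plate controls were buffer EC0 wells for no effect and acetylcholine ECmax wells for full effect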); settings: parental HEK293 membrane potential dye fluorescence; at 10 µM
[7] = target: Inward rectifier potassium channel 2 (Mus musculus) (UniProt P35561); assay: Kir2.1 potassium current inhibition – cell-based, secondary, automated electrophysiology, Kir2.1 inhibitor project (AID 463252; call rule not given here); settings: Kir2.1 cells, automated patch-clamp current inhibition; at 25 µM; stronger effect = higher value
[8] = target: Short transient receptor potential channel 6 (Mus musculus) (UniProt Q61143); assay: blockers of TRPC6 cation channel activity – HEK293 cells, membrane potential dye, duplicate, confirmation (AID 488960;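 active means fluorescence ratio falls more than 5 SD below the full-stimulation control mean, in both duplicate runs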;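 on inhibition: integrated fluorescence ratio of peak minus minimum over baseline after agonist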); settings: ACh-evoked depolarization, at 10 µM; stronger effect = higher value
[9] = target: Short transient receptor potential channel 6 (Mus musculus) (UniProt Q61143); assay: mouse TRPC6 channel activators, confirmation, HEK293 cells, membrane potential dye, duplicate (AID 488961;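 active means ratio signal rise beyond 5 SD above unstimulated control wells' mean, seen in both duplicate runs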); settings: HEK293-TRPC6 membrane potential dye fluorescence, FDSS; at 10 µM
[10] = parental CHO-K1 cell activation, no KCNQ2 – FluxOR thallium flux, duplicate, counter-screen for KCNQ2 potentiator project, confirmation (AID 2282;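 active means signal rise of at least 3 SD above the untreated control mean, in both duplicate wells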;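 further: counter screen of KCNQ2 potentiator hits so any rise reflects channel-independent effects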); settings: parental CHO-K1 cells, FluxOR thallium flux fluorescence; at 10 µM; stronger effect = higher value; zero = vehicle mean+3SD, 100% = vehicle-minus-blank window
[11] = target: Potassium voltage-gated channel subfamily KQT member 1 (Homo sapiens) (UniProt P51787); assay: KCNQ1 activation in stable CHO cells – cell-based, FluxOR thallium flux, selectivity assay for KCNQ2 potentiator project, confirmation (AID 2283;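 active means fluorescence ratio rise of at least 3 SD of vehicle wells above their mean, in both replicate wells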;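 further: 0% = vehicle mean plus 3 SD and 100% = vehicle minus unstimulated blank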); settings: FluxOR thallium flux fluorescence, at 10 µM, stronger effect = higher value, beyond 3SD, as % of vehicle-control signal
[12] = target: Potassium voltage-gated channel subfamily KQT member 2 (Rattus norvegicus) (UniProt O88943); assay: KCNQ2 potassium channel activity enhancers – cell-based, CHO, FluxOR thallium flux, duplicate, confirmation (AID 2287;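 active means fluorescence ratio rising 3 SD or more over the vehicle control mean in both replicates, plus primary screen hit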;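 further: peak minus minimum thallium fluorescence divided by baseline after K/Tl stimulus; 0% = vehicle mean plus 3 SD and 100% = vehicle minus unstimulated blank difference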); settings: CHO-KCNQ2 cells, FluxOR thallium flux fluorescence; at 10 µM; stronger effect = higher value
[13] = target: Inward rectifier potassium channel 2 (Mus musculus) (UniProt P35561); assay: PubChem AID 2345; settings: HEK293 Kir2.1, FluxOR thallium flux fluorescence; at 10 µM; stronger effect = higher value;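 further: 0% = vehicle mean plus 3 SD and 100% = vehicle minus no-stimulus blank window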
[14] = target: Potassium voltage-gated channel subfamily KQT member 2 (Rattus norvegicus) (UniProt O88943); assay: W236L mutant KCNQ2 current enhancers – cell-based, rat KCNQ2 W236L, CHO, automated patch clamp, mechanism study for KCNQ2 potentiator project (AID 2558;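 active means current increase at least 3 SD of the untreated controls above them in both duplicate recordings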); settings: at 25 µM
[15] = target: Potassium voltage-gated channel subfamily KQT member 1 (Homo sapiens) (UniProt P51787); assay: enhancement of KCNQ1 channel thallium flux – FluxOR thallium flux, CHO cells, duplicates, confirmation (AID 493007); settings: KCNQ1 cell line, FluxOR thallium flux fluorescence, at 10 µM; stronger effect = higher value, % of reference activator effect, buffer zero;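 on outcome: cells depolarized by a potassium plus thallium sulfate stimulus after compound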;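 on potentiation: 0% = buffer-only wells and 100% = R-L3 activator control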
[16] = target: Potassium voltage-gated channel subfamily KQT member 2 (Rattus norvegicus) (UniProt O88943); assay: KCNQ2 thallium flux enhancement – KCNQ2-CHO-K1 cells, selectivity assay for KCNQ1 potentiator project (AID 493009;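 active means mean duplicate potentiation above the buffer control mean plus 5 SD of buffer wells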;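 further: assay conditions were tuned for KCNQ1 rather than KCNQ2 modulators; signal is max minus min fluorescence divided by baseline after thallium stimulus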); settings: FluxOR thallium flux fluorescence, at 10 µM; stronger effect = higher value, scaled: buffer 0, activator control 100
[17] = target: Potassium voltage-gated channel subfamily KQT member 1 (Homo sapiens) (UniProt P51787); assay: KCNQ1 activators by electrophysiology – IonWorks patch clamp, KCNQ1-CHO cells, orthogonal assay for KCNQ1 potentiator project, confirmation (AID 493184;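 active means current rise at least 3 SD above the untreated control mean in each of two repeat wells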); settings: automated patch clamp current, at 10 µM
[18] = nonspecific voltage dye response without TRPC6 – cell-based, parental HEK293, counter-screen for TRPC6 modulator project, confirmation (AID 488924;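 active means membrane potential signal moves up or down beyond 5 SD from buffer-only wells, on both duplicate plates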); settings: parental HEK293, membrane potential dye fluorescence; at 10 µM
[19] = membrane potential response modulators in host HEK293 cells – cell-based, second counter-screen, parental HEK293, membrane potential dye, counter-screen for TRPC6 modulator project, confirmation (AID 488926;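 active means membrane potential signal drops by more than 5 SD from the mean control signal, in both duplicate plates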); settings: parental HEK293, membrane potential dye fluorescence, at 10 µM, after compound, maximal acetylcholine stimulation; stronger effect = higher value
[20] = system: Transient receptor potential cation channel subfamily C member 4 (mouse); assay: off-target membrane potential effects via mouse TRPC4 – cell-based, HEK293 TRPC4/mu-opioid, membrane potential dye, selectivity assay for TRPC6 modulator project, confirmation (AID 488927;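 active means membrane potential signal moved up or down beyond 5 SD of buffer control wells, in both duplicate plates, actives on both sides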;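 further: plate controls were assay buffer wells for no effect and DAMGO maximal-effect wells for full effect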); settings: membrane potential fluorescence, at 10 µM

Chain of Short transient receptor potential channel 6 (Mus musculus) (Q61143 whole entry, looked up): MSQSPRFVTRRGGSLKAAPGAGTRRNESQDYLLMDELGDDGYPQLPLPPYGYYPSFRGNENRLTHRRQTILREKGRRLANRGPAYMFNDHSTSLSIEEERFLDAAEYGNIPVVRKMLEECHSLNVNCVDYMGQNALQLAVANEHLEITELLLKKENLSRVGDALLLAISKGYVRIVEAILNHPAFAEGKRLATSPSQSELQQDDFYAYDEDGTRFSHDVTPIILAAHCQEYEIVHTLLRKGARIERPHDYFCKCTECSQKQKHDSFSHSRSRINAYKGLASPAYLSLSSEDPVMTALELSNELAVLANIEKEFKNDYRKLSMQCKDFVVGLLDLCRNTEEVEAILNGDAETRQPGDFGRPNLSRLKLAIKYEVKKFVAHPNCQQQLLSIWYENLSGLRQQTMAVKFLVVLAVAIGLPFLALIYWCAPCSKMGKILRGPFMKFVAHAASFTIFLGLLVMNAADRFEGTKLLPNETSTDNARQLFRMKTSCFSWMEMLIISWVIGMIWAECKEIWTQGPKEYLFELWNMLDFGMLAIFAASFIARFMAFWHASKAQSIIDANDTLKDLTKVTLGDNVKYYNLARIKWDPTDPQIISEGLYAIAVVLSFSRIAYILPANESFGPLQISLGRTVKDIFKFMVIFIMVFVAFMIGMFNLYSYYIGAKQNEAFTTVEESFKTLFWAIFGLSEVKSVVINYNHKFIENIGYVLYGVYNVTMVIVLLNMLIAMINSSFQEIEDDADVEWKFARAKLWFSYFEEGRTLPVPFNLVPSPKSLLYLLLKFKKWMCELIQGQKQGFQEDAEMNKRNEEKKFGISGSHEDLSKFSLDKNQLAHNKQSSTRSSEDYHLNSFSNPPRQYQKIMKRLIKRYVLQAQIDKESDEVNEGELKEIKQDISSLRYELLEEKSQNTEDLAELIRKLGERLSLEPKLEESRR
Chain of Potassium voltage-gated channel subfamily KQT member 1 (Homo sapiens) (P51787 whole entry, looked up): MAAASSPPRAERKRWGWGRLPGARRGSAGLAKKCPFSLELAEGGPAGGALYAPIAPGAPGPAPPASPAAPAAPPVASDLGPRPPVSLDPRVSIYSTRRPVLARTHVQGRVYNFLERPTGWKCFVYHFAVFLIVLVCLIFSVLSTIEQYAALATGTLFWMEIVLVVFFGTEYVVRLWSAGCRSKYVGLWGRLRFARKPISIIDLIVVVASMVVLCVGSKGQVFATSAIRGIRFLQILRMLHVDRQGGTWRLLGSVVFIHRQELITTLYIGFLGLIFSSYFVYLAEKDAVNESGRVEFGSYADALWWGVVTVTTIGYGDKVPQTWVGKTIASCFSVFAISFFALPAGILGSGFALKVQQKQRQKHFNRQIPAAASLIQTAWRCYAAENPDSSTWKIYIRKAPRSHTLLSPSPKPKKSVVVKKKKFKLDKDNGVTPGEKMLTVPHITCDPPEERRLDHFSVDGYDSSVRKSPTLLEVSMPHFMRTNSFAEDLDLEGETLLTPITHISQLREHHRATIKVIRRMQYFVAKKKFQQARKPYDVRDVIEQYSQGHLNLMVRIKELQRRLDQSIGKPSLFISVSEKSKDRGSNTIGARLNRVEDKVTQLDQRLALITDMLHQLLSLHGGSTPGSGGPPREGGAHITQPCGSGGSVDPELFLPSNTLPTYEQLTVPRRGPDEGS
Chain of Inward rectifier potassium channel 2 (Mus musculus) (P35561 whole entry, looked up): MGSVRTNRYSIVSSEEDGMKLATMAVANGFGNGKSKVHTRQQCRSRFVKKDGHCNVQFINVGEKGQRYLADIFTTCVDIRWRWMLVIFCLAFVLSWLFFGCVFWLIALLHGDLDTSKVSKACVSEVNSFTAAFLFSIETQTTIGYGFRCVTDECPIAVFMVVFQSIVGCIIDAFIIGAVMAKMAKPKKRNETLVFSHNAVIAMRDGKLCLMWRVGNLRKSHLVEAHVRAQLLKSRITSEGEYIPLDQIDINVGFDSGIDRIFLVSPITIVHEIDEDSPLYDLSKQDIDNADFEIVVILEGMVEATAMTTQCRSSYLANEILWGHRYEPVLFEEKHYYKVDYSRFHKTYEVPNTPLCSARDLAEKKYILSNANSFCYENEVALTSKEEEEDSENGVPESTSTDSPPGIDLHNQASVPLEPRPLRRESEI
Chain of Short transient receptor potential channel 4 (Mus musculus) (Q9QUQ5 whole entry, looked up): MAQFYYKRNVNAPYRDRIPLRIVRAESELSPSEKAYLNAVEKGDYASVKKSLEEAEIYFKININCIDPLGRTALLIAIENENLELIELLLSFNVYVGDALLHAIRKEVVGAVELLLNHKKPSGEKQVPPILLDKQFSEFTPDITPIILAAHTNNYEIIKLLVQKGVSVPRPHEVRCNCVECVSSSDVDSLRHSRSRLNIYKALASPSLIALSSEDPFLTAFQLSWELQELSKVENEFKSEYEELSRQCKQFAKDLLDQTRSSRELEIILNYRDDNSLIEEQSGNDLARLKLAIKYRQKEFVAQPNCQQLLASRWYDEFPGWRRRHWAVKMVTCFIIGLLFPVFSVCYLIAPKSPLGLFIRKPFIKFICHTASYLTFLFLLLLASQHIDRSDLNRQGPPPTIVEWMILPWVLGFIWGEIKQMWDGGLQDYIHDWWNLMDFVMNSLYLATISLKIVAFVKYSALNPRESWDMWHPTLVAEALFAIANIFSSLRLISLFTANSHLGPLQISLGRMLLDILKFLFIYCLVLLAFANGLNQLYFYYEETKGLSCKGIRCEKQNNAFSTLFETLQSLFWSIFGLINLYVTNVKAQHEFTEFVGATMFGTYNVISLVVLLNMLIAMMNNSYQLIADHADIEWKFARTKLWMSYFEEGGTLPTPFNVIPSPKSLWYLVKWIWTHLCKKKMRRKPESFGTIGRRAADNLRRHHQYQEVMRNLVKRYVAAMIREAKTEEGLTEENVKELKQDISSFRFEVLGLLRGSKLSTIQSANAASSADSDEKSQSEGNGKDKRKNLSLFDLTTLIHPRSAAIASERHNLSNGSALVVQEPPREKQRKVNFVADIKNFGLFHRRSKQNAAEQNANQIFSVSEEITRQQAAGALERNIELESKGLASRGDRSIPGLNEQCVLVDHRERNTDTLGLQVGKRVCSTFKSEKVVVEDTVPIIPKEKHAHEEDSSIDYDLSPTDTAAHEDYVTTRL
Chain of Voltage-gated inwardly rectifying potassium channel KCNH2 (Homo sapiens) (Q12809 whole entry, looked up): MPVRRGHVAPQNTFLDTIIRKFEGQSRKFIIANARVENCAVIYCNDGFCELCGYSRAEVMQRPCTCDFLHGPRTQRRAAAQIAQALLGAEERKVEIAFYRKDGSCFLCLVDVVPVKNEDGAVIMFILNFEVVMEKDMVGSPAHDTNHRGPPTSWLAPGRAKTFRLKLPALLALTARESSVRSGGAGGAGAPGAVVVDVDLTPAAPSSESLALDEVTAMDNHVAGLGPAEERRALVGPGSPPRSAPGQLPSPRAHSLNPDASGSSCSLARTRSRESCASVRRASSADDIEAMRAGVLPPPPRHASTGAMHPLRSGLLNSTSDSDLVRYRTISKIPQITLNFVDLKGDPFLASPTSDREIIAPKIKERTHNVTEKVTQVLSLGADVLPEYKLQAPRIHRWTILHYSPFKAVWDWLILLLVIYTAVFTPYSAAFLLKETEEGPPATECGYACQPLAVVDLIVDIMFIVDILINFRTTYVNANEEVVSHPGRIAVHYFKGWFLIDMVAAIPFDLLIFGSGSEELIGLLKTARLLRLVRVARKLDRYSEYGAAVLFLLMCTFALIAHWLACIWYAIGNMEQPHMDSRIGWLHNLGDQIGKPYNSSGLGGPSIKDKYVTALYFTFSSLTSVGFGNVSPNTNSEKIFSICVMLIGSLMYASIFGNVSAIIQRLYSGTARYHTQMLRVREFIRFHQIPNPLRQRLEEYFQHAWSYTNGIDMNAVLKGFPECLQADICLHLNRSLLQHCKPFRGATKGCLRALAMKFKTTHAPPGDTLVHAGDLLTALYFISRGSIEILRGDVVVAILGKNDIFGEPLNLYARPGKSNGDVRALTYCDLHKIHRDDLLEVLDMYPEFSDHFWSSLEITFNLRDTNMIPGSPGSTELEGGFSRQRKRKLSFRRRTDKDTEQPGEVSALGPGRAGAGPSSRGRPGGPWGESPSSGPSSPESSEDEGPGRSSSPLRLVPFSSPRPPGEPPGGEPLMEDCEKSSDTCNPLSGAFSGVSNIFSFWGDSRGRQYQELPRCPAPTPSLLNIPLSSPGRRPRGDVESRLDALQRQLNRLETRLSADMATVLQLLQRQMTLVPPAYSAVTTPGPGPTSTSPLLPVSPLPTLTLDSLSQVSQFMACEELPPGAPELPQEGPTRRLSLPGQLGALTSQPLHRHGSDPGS

CCOc1cccc(=NC2CCCCC2)c2c(C)[nH]c(C)c12
inactive: outcome [8] | outcome [9]
active: inhibition [1] 74% | inhibition [2] 48% | inhibition [3] 56% | activity change, negative = inhibition [4] -8.98% | signal change vs control [5] -3.5% | membrane potential signal change [6] -146% | inhibition [7] 13.9%

COc1cc(-n2c(=S)[nH]c3ccc(C)cc3c2=O)c(Cl)cc1Cl
inactive: activation over 3SD threshold [11] -13.6% | activity over 3SD threshold [13] -22.9% | outcome [14] | outcome [17]
active: activity increase over 3SD of controls [10] 2.8% | potentiation, less the hit threshold [12] 1.9% | potentiation [15] 22.5% | potentiation [16] 153%

COc1cccc(CC(=O)N2CCN(Cc3cccc(Cl)c3)CC2)c1
inactive: outcome [15] | outcome [16] | outcome [17]

CN1CC(C(=O)c2ccccc2)C(c2ccccc2)C1 (stereo unspecified)
inactive: outcome [15] | outcome [16] | outcome [17]

CC1(C)Cc2c(C#N)c(N3CCNCC3)nc(-c3ccco3)c2CS1
inactive: outcome [18] | outcome [19] | outcome [9]
active: percent change from control (negative = decrease, positive = increase) [20] -14.5% | inhibition [8] 62.5%

CNC(=O)NC(O)C(Cl)(Cl)Cl (stereo unspecified)
inactive: outcome [15] | outcome [16] | outcome [17]
